Laboratory results published in PubChem BioAssay (NCI).
This is part of a sample that, as a whole, favours compounds with a hit. Of some 83,000 tested, about 20% had one in any assay.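 Method: cells in 96-well plates; compound added at one concentration; 48 h incubation; percent growth measured; values under 10 scored active.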 Values without a mark were called inactive. The source made the active and inactive calls.

How the values were obtained:
Experiment in all cases: NCI-60 one-dose screen, 48 h (100 = growth as untreated, 0 = no growth, -100 = all killed)
Details in all cases: 10 µM unless noted
NCI/ADR-RES ovarian = system: NCI/ADR-RES ovarian
T-47D breast = system: T-47D breast
BT-549 breast = system: BT-549 breast
MDA-MB-435 melanoma = system: MDA-MB-435 melanoma
HCC-2998 colon = system: HCC-2998 colon
KM12 colon = system: KM12 colon
SW-620 colon = system: SW-620 colon
MCF7 breast = system: MCF7 breast
HCT-116 colon = system: HCT-116 colon

Structure (SMILES) | growth (NCI/ADR-RES ovarian) | growth (T-47D breast) | growth (BT-549 breast) | growth (MDA-MB-435 melanoma) | growth (HCC-2998 colon) | growth (KM12 colon) | growth (SW-620 colon) | growth (MCF7 breast) | growth (HCT-116 colon)
CC(=O)O[C@H](C[C@H](C(C)C)N(C)C(=O)[C@@H](NC(=O)[C@H]1CCCN1C)C(C)C)c1nc(C(=O)N[C@@H](Cc2ccccc2)C[C@H](C)C(=O)O)c(C)s1 | 5.87% (active) | 50.6% | -22.7% (active) | -5.47% (active) | 21.9% | 8.49% (active) |  |  | 
COC(=O)[C@@H](C)C[C@H](Cc1ccccc1)NC(=O)c1csc([C@@H](C[C@H](C(C)C)N(C)C(=O)[C@H](C)NC(=O)[C@H]2CCCCN2C)OC(C)=O)n1 | 87.6% | 41.9% | 47.6% | -33% (active) | 33.8% | 22.4% | 18.4% |  | 
CC[C@H](C)[C@H](NC(=O)[C@H]1CCCCN1C)C(=O)N(C)[C@H](C[C@@H](O)c1nc(C(=O)N[C@@H](Cc2ccccc2)C[C@H](C)C(=O)O)cs1)C(C)C | 109% | 81.5% | 88.5% | 18.9% |  | 72.7% |  | 29.9% | 77.7%
O=C(CCl)c1ccc([N+](=O)[O-])o1 | -49.5% (active) | -53.5% (active) | 44.3% | -4.26% (active) | 31.1% | -21.2% (active) |  | 18.6% | -100% (active)
O=C(c1ccccc1O)c1[nH]c(Cl)c(Cl)c1-n1c(C(=O)c2ccccc2O)cc(Cl)c1Cl | -3.31% (active) | -10.1% (active) | -5.5% (active) | 3.49% (active) | 15.3% | -19.3% (active) |  | 1.43% (active) | 0.716% (active)
CC[C@@H]1[C@@H](C)O[C@@](O)([C@@H](C)[C@H](O)[C@H](C)[C@H]2OC(=O)/C=C/C=C/[C@H](C)[C@@H]([C@@H](C)[C@@H](O)[C@H](C)[C@@]3(O)C[C@@H](O[C@H]4C[C@@H](O)[C@H](O)C(C)O4)[C@H](CC)[C@@H](C)O3)OC(=O)/C=C/C=C/[C@@H]2C)C[C@H]1O[C@@H]1C[C@@H](O)[C@H](O)C(C)O1 (some centres undefined) | -64.3% (active) | -63% (active) | -90.5% (active) | -97% (active) | -74.7% (active) | -94.7% (active) |  | -69.2% (active) | -81.2% (active)
Cn1cc(-c2csc(-c3cn(CCN4CCOCC4)c4ccccc34)n2)c2cccnc21 | 31.4% | 2.94% (active) | 45.1% | 65.1% | 99.2% | 56.5% |  | 30.7% | 72.9%
Nc1ccc2c(c1)oc1ccccc12 | 95.1% | 97% | 97.9% | 94.7% | 97.6% | 106% |  | 83.2% | 99.8%
COC(=O)[C@@H](C)C[C@H](Cc1ccccc1)NC(=O)c1csc([C@@H](C[C@H](C(C)C)N(C)C(=O)[C@@H](NC(=O)[C@H]2CCCCN2C)c2ccc(F)cc2)OC(C)=O)n1 | 5.55% (active) | 45.7% | 0.368% (active) | -27.7% (active) | 10.1% |  |  | 22.3% | 3.28% (active)
CC1=C2[C@@H](CC1)[C@]1(C)O[C@@](C(C)C)(C[C@H]1O)[C@H]2OC(=O)C1CC1c1ccccc1 (some centres undefined) | 77.4% | 53.4% | 81.4% | 98.4% | 115% | 92% |  | 92.2% | 90.7%
COc1cc(NC(C)CCCNC2CN3CCC2CC3)c2ncccc2c1 (centres undefined) | 96.9% | 69.9% | 86% | 94.3% | 75.4% | 85.5% |  | 0.157% (active) | 66.4%
CCOC(=O)[C@@H](C)C[C@H](Cc1ccccc1)NC(=O)c1csc([C@@H](C[C@H](C(C)C)N(C)C(=O)[C@@H](NC(=O)[C@H]2CCCCN2C)C(C)(C)CC)OC(C)=O)n1 | 14.7% | 70.7% | -40.2% (active) | -60.8% (active) | 11.9% | 1.89% (active) |  | 24.2% | 0% (active)
O=C(CC1(O)C(=O)Nc2ccccc21)c1ccc(C(=O)NCC2CCC3(CC2)OOC2(CCCCC2)OO3)cc1 (centres undefined) | 86.9% | 31.8% | 80.1% | 81.6% | 106% | 77.4% |  |  | 65.9%
CCOC(=O)CCC(NC(=O)C(Cc1ccc(N(CCCl)CCCl)cc1)NC=O)C(=O)OCC (centres undefined) | 67.2% |  | 69.6% | 21.1% | 46.9% | 82.7% | 51.5% | 22.1% | 61.5%
O=C(N/N=C\c1ccc(N(CCCl)CCCl)cc1Cl)c1cccnc1 | 86.4% |  | 90.7% | 104% | 76.8% | 102% | 79.2% | 34.4% | 43%
COc1cc([C@@H]2c3cc4c(cc3[C@H](OC(C)=O)[C@H]3COC(=O)[C@@H]23)OCO4)cc(OC)c1OC | -43% (active) |  | 8.82% (active) | -24.4% (active) | -21% (active) | -37.1% (active) | 26.8% | 13.5% | -14.2% (active)

Structure (SMILES) | growth (NCI/ADR-RES ovarian) | growth (T-47D breast) | growth (BT-549 breast) | growth (MDA-MB-435 melanoma) | growth (HCC-2998 colon) | growth (KM12 colon) | growth (SW-620 colon) | growth (MCF7 breast) | growth (HCT-116 colon)
C[C@@]1(CCCCCCCCCc2ccc(O)cc2)C[C@]2(C)OC(=O)C[C@@H]2OO1 | 53.4% |  | 102% | 109% | 105% | 127% | 103% | 117% | 77.5%
CCCCCCCC[N+](C)(CCCCCCCC)CCCCCCCC | -100% (active) | -73.4% (active) |  | -90.8% (active) | -98% (active) | -100% (active) | -100% (active) | -100% (active) | -100% (active)
O=C1NC(=O)C(=Cc2cn(CCCCCCn3c4ccccc4c(=O)c4ccccc43)c3ccccc23)C(=O)N1 | 83.9% |  | 94.3% | 102% | 96.8% | 95.8% | 93.8% | 71.6% | 70.2%
CN(CCCCN(C)CCOS(C)(=O)=O)CCOS(C)(=O)=O | 76.3% | 81.1% |  | 101% | 58.4% | 95.1% | 74.1% | 71.2% | 81.4%
C=CCCCCCCCCC(=O)[O-].C=CCCCCCCCCC(=O)[O-].[Zn+2] | 99.2% |  | 108% | 100% | 107% |  | 102% | 108% | 101%
Fc1ccc(C2=CCNCC2)cc1 | 78.6% | 99.2% |  | 102% |  | 109% | 104% | 93.9% | 109%
ClCCN(CCCl)c1ccc(/C=N\N=C\c2ccc(N(CCCl)CCCl)cc2)cc1 | 55.1% |  | 50.5% | 27.4% | 45.7% | 30.3% | 36.8% | 35.1% | 36.7%
Nc1ccc(Cl)cc1 | 99.5% | 94.6% |  | 105% | 106% | 102% | 103% |  | 95.9%
C=CCc1cc2c(cc1OCC)OCO2 | 105% |  | 82.6% | 109% | 93.8% | 104% | 102% | 90.9% | 85.5%
Oc1c(CCl)cc(Cl)cc1CCl | 102% | 102% |  | 102% | 96.5% | 105% | 115% | 105% | 115%
CC(=O)O[C@H]1CC[C@]2(C)[C@H]3CC[C@]4(C)[C@@H](OC(C)=O)CC[C@H]4[C@@H]3[C@@H](C)[C@]2(O)C1 | 98.9% | 106% | 113% |  | 108% | 109% | 104% | 104% | 98.1%
Nc1ccc2c(c1)Cc1cc(Br)ccc1-2 | 101% | 102% |  | 111% | 99.7% | 105% | 108% | 64.7% | 98.2%
CN1CC(=O)N(O)C1(C)c1cccnc1 (centres undefined) | 104% |  | 95.7% | 97.4% | 98.7% | 108% | 111% | 98.7% | 102%
Clc1ccc2nnnn2n1 | 59.2% |  | 29.1% | -1.91% (active) | 107% | -38% (active) | 24.5% | 19.2% | -15.9% (active)
CCC1CN1CCCCN1CC1CC (centres undefined) | 103% |  | 103% | 93.7% | 100% | 106% | 105% | 99.8% | 98.7%
